ClpP mod = qHTS Assay for Activators of ClpP | purified B. subtilis ClpP, FRET peptide cleavage, 20 min | Potency, µM (series often up to 57.5 µM) | 340,000 tested, 1.9% active | AID 651965, 2013; active = well fitted falling curve with a large enough effect; inconclusive = small, poorly fitted or top-dose-only effect; inactive = no such curve, though single readings can be large or run the other way; also: the source files actives as falling curves though it sought activators and does not explain the sign; nearly all actives have a fitted effect of over 65% in size
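Purified B. subtilis ClpP, 10 microg/mL final in Tris/HCl pH8 with KCl, BSA, glycerol and Tween-20, cleaved an Abz/nitrotyrosine-quenched decapeptide. Fluorescence (ex 320, em 430) was read at 0 and 20 min at room temperature. Delta was normalized to 5.8 microM ADEP and DMSO/no-enzyme controls.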
D3 antag = blocks the human D3 dopamine receptor; P35462; D3R cells, DiscoveRx beta-arrestin luminescence, antagonist mode; hits give low values; max response, negative = inhibition, %; 360,000 tested, 2.5% active; AID 652054; in the data active = max response below about -50%; inconclusive = no clear call, values can overlap the other calls
Target sequence (P35462 whole entry, looked up): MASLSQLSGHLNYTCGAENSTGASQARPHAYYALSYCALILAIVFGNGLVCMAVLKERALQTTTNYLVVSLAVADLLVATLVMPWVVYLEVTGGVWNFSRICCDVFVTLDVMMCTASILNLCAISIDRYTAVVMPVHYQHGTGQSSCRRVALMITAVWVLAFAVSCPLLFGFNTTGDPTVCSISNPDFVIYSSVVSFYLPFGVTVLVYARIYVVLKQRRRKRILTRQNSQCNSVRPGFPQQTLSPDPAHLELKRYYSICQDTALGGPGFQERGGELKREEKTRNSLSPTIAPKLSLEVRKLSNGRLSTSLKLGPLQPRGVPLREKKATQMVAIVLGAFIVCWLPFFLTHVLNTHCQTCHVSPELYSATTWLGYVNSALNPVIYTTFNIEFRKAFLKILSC
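Cells plated overnight at 1500 cells/well, then exposed to library compounds with dopamine controls for 90 minutes at 37 degrees C. DiscoveRx reagent added for 30–60 minutes at room temperature; luminescence read, quantitative HTS format.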
IL-1B inflam inh = blocks inflammasome-driven IL-1 beta release; activity change, % at 57.5 µM; THP-1 LPS/ATP IL-1B secretion, AlphaLISA, 16 h; hits give low values; 360,000 tested, 4.7% active; AID 743279; in the data active = activity change below about -50%; inconclusive = mostly about -30% to -49%
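THP-1 cells pretreated 1 hr with compounds (up to 57.5 uM final), then stimulated with LPS (250 ng/mL final) plus ATP (1.25 mM final); secreted IL-1B measured by AlphaLISA after 16 hr, decreased signal indicating inhibition.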
DT40 TDP1 no CPT = qHTS for Inhibitors of human tyrosyl-DNA phosphodiesterase 1 (TDP1): qHTS in cells in absence of CPT; DT40 Tdp1-/- hTDP1 cells, no CPT, ATP luminescence, 48 h; Potency, µM (top dose mostly 46.2 µM), usual class: inhibitors; 420,000 tested, 15% active; AID 686978, 2013; also: nearly all actives have a fitted effect of over 55% in size
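Readout: luminescence from CellTiter-Glo after 30 min in the dark at RT. Cells: DT40 Tdp1-/- with stable hTDP1, 400/well. Exposure: compounds alone, ≥48 hr, 37 °C.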
DT40 TDP1 CPT = growth inhibition of DT40 Tdp1-/-;hTDP1 cells with camptothecin (screen for TDP1 inhibitors); chicken DT40 Tdp1-/-;hTDP1 cells + 20 nM CPT, ATP luminescence, 48 h; Potency, µM (doses to about 46.2 µM), usual class: inhibitors; 420,000 tested, 12% active; also: nearly all actives have a fitted effect of over 55% in size
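Chicken DT40 Tdp1-/- cells stably complemented with human TDP1 were seeded at 400 cells/well in medium containing 20 nM camptothecin, exposed to pin-transferred compounds, and grown at 37 °C for at least 48 hr. Viability was read as ATP luminescence.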
D3 ag = D3 dopamine receptor (human) agonism; max activation, %; P35462; 410,000 tested, 0.58% active; D3R DiscoveRx beta-arrestin cells, luminescence, 90 min; AID 652048; in the data active = max activation above about 30%
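Cells at 1500/well, incubated overnight, then treated with pinned compounds (dopamine as control) for 90 min at 37 degrees C. DiscoveRx reagent added for 30 - 60 minutes at room temperature; luminescence read.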
Each line names hits and unclear results; the compound was inactive in the other large screens. Shown are actives, neighbours in structure and some others; about 21% of the full set was active somewhere. Unless noted, calls follow the shape of the dose curve; as a rule, active = well fitted inhibition curve with a large enough effect; inconclusive = small, poorly fitted or top-dose-only effect; inactive = flat fitted curve, though single readings scatter.

Cc1ccc(S(=O)(=O)NCC(=O)N(c2ccccc2)C(C(=O)NCc2ccccc2)c2ccco2)cc1 (configuration not stated)	IL-1B inflam inh inconclusive, DT40 TDP1 no CPT 18µM, DT40 TDP1 CPT inconclusive
COc1ccc(NC(=O)CSc2nc3ccsc3c(=O)n2CCCCCC(=O)O)cc1	none
CC[C@]12c3[nH]c4cc(-c5ccco5)ccc4c3CCN1C(=O)[C@@H](CC(=O)NC(C)(C)C)C[C@@H]2C(=O)N1CCN(C(=O)c2ccco2)CC1	DT40 TDP1 no CPT 14.6µM, DT40 TDP1 CPT 23.1µM
CCN(CC)c1ccc(/C=N/NC(=O)c2cnccn2)cc1	DT40 TDP1 no CPT 1.6µM, DT40 TDP1 CPT 1.3µM (no result: ClpP mod)
Cc1ccc(N(Cc2cccs2)C(=O)C(C)Oc2ccc(Cl)c(C)c2)cc1 (configuration not stated)	DT40 TDP1 no CPT 9.2µM, DT40 TDP1 CPT 12µM (no result: D3 antag, IL-1B inflam inh)
CC(=O)Nc1ccc(NC(=O)c2csc([C@@H]3O[C@H](CO)[C@H](O)[C@H](O)[C@H]3O)n2)cc1	none
Cc1ccc(S(=O)(=O)Oc2ccccc2/C=N/N=C(N)N)cc1	IL-1B inflam inh -127, DT40 TDP1 no CPT 18µM, DT40 TDP1 CPT inconclusive (no result: ClpP mod)
CCOC(=O)CCn1nc(C)c2c(C)n(-c3ccccc3)nc2c1=O	none (no result: D3 antag, IL-1B inflam inh)
COc1ccc(NC(=O)CN2CCC(C(=O)c3ccc(C)cc3)CC2)c(OC)c1	D3 antag -71, DT40 TDP1 no CPT inconclusive, DT40 TDP1 CPT inconclusive (no result: ClpP mod)
COc1cccc2c1OC1(C)CC2NC(=O)N1c1cccc(C(=O)N2CCN(c3ccccc3)CC2)c1 (configuration not stated)	DT40 TDP1 no CPT inconclusive, DT40 TDP1 CPT inconclusive (no result: ClpP mod)
CC1CCN(S(=O)(=O)c2ccc3c(c2)N(CC(=O)NC(C)(C)C)C(=O)CS3)CC1	none (no result: D3 antag, IL-1B inflam inh)
O=C(N/N=C/c1c[nH]c2ccccc12)C1CC1(c1ccccc1)c1ccccc1 (configuration not stated)	IL-1B inflam inh inconclusive, DT40 TDP1 no CPT inconclusive, DT40 TDP1 CPT inconclusive
Cc1ccccc1N1CCN(CCC(=O)Nc2ccc(F)cc2)CC1	D3 antag -84.2, DT40 TDP1 no CPT inconclusive, DT40 TDP1 CPT inconclusive
COc1cc(C(O)c2nc(-c3cccc(NC(C)=O)c3)cs2)ccc1F (configuration not stated)	DT40 TDP1 no CPT 16µM, DT40 TDP1 CPT inconclusive
C(#Cc1ccccc1)C[N+]1(CC#Cc2cccc3ccccc23)CCOCC1	IL-1B inflam inh -84, DT40 TDP1 no CPT 4.6µM, DT40 TDP1 CPT 6.5µM
Cc1nc(-c2ccc(F)cc2)sc1CCNC(=O)c1ccccc1C(F)(F)F	ClpP mod inconclusive, DT40 TDP1 no CPT inconclusive, DT40 TDP1 CPT inconclusive (no result: D3 antag, IL-1B inflam inh)
COc1ccc(-c2nc(SCC(=O)NCCCc3ccccc3)n[nH]2)cc1	DT40 TDP1 no CPT 21µM, DT40 TDP1 CPT 16µM (no result: D3 antag, IL-1B inflam inh)
COc1ccc(NC2=C(c3ccc(C(F)(F)F)cc3)C(=O)c3ccccc32)cc1	DT40 TDP1 no CPT inconclusive, DT40 TDP1 CPT inconclusive (no result: D3 antag, IL-1B inflam inh)
O=C(C1CCC(=O)N(C2CC2)C1)N1CCC(Oc2cccc(C(F)(F)F)c2)CC1 (configuration not stated)	DT40 TDP1 no CPT inconclusive, DT40 TDP1 CPT inconclusive
CCc1ccccc1N(CC)C(=O)C(=O)Nc1ccc2nc3n(c(=O)c2c1)CCCCC3	DT40 TDP1 no CPT inconclusive, DT40 TDP1 CPT inconclusive (no result: D3 antag, IL-1B inflam inh)
Cn1cc(C(=O)[C@@H]2CCc3nc[nH]c3C2)c2ccccc21	none (no result: ClpP mod, D3 antag, IL-1B inflam inh)
[O-]/[N+](=C\c1ccccc1)[C@@H]1CCCC[C@@H]1/[N+]([O-])=C/c1ccccc1	none
CCCC1(C)NC(=O)c2ccccc2O1 (configuration not stated)	none (no result: ClpP mod)
COc1ccc(C(=O)COC(=O)c2cnc(C)cn2)c(OC)c1	none (no result: ClpP mod)
COc1ccc(CN2C(=O)c3ccccc3C2c2nnnn2-c2ccc3c(c2)OCCO3)cc1 (configuration not stated)	DT40 TDP1 no CPT 16µM, DT40 TDP1 CPT inconclusive
CCC(=O)C1CCCN(C(=O)c2ccc(OC)c(OC3CCN(C(C)=O)CC3)c2)C1 (configuration not stated)	none
CS(=O)(=O)Nc1ccc(C(=O)Nc2ccccc2-c2ccccc2)cc1	IL-1B inflam inh inconclusive
O=C(c1ccccc1)c1cccn1CC(=O)N1CCc2ccccc2C1	D3 antag -54
Cc1ccc2c(c1)C1CC(C)(O2)N(c2cccc(C(=O)NC3CCN(Cc4ccccc4)CC3)c2)C(=O)N1 (configuration not stated)	IL-1B inflam inh -53, DT40 TDP1 no CPT inconclusive, DT40 TDP1 CPT inconclusive
Cc1cccn2c(/C=N/OCc3cccc(F)c3)c(-c3ccc(Cl)cc3)nc12	ClpP mod 22.4µM, DT40 TDP1 no CPT inconclusive, DT40 TDP1 CPT inconclusive

Screening results: PubChem BioAssay, National Center for Advancing Translational Sciences (NCATS)
